The entries come from a sample that favours hits as a whole.
FBPA Giardia inh – blocks Giardia fructose-bisphosphate aldolase activity; AID 2451; A8B2U2; purified Giardia FBPA; Potency, µM (titrated, usually from 59.6 µM), without a hit: at the highest dose activity, negative = inhibition, hits mostly inhibitors; 290,000 compounds, 0.71% hits; note: potency is the fitted concentration of half-maximal effect; % is set by controls: 0 for no effect and ±100 for the full control effect; nearly all actives have a fitted effect of over 55% in size
Target sequence (A8B2U2 whole entry, looked up): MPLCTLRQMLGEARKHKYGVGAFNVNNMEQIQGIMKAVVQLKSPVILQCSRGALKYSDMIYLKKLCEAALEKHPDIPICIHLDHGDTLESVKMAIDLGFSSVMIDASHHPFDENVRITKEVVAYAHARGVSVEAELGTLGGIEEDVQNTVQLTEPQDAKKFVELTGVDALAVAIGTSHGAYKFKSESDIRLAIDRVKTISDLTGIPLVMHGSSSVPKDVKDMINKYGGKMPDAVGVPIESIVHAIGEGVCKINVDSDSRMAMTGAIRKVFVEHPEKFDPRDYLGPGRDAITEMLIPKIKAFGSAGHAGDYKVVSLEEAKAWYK
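40 nM FBPA preincubated 10 min at RT with compound (up to 57.5 uM final), then substrate plus GAPDH/TPI/NAD/arsenate coupling and diaphorase/resazurin added. Fluorescence read after 20 min at RT, 525/598 nm.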
LmPK inhibitor – LmPK (Leishmania mexicana) enzyme inhibition. Q27686. purified LmPK, Kinase-Glo ATP luminescence, 1 h. Potency, µM (series often up to 57.5 µM), for the others: at the top dose activity change, negative = inhibition, actives largely listed as inhibitors. 290,000 compounds, 0.37% hits; note: potency is the fitted concentration of half-maximal effect; % is set by controls: 0 for no effect and ±100 for the full control effect
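Purified LmPK (0.1 nM) converted ADP (0.1 mM) to ATP with PEP (0.5 mM) in imidazole buffer pH 7.2 with KCl and MgCl2, 1 h at room temperature. ATP was read by Kinase-Glo luminescence; data normalized to uninhibited and no-enzyme controls.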
CHX counter – affects cycloheximide protein synthesis inhibition readout, counter-screen | cell reporter, cycloheximide protein synthesis inhibition counterscreen | max response, % | 300,000 compounds, 12% hits | AID 2314; in the data active = max response mostly above about 13%, no sharp cut-off; inactive = mostly below about 14%; note: read at 38.3 µM for the half of the compounds with a filed dose; 0% is about no effect
Shiga inhibitor – inhibitors of Shiga toxin in Vero cells. Vero cells, Shiga toxin protein synthesis inhibition reporter. inhibition, % at 38.7 µM. 290,000 compounds, 9.2% hits; in the data active = inhibition mostly above about 28%, no sharp cut-off; inactive = mostly below about 43%; note: 0% is about no effect
TbPYK inhibitor – T. brucei pyruvate kinase inhibition; TbPYK enzyme, Kinase-Glo Plus ATP luminescence, 45 min; 410,000 compounds, 0.12% hits; Potency, µM (highest dose often 76.8 µM), for the others: top-dose activity, negative = inhibition, hits mostly inhibitors; note: potency is the fitted concentration of half-maximal effect; % is set by controls: 0 for no effect and ±100 for the full control effect; nearly all actives have a fitted effect of over 50% in size
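TbPYK + substrate in 50 mM TEA pH 7.2, 100 mM KCl, 10 mM MgCl2, 0.05% BSA, 0.01% Tween-20; cpd pinned; ADP 130 uM final; 45 min RT; Kinase-Glo Plus 10 min; luminescence endpoint.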
Sm TGR inh – S. mansoni TGR enzyme inhibition. Q962Y6. purified TGR, DTNB reduction, TNB absorbance 405 nm. Potency, µM (top dose mostly 114 µM), inactives show top-dose activity change, negative = inhibition, hits mostly inhibitors. 360,000 compounds, 3% hits; note: potency is the fitted concentration of half-maximal effect; % is set by controls: 0 for no effect and ±100 for the full control effect; nearly all actives have a fitted effect of over 60% in size
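First, TGR (20 nM dispensed) and NADPH were mixed with compound. Second, a 15 min room-temperature incubation followed. Third, further NADPH and then DTNB were added to start the reaction. Finally, TNB absorbance was monitored kinetically.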
* hit, by the source's call; ? = inconclusive; . = no result shown; ! = not active in a repeat; [ ] = dose if it differs, or a comment. Unless noted, calls come from the whole dose curve; as a rule, active = well fitted curve in the direction sought with a large enough effect; inconclusive = small, poorly fitted or top-dose-only effect, or another doubt; inactive = no such curve, though single readings can be large; an effect the other way counts as inactive or inconclusive.

SMILES	FBPA Giardia inh	LmPK inhibitor	CHX counter	Shiga inhibitor	TbPYK inhibitor	Sm TGR inh
O=C(Cn1c(=O)oc2ccccc21)NCc1ccccc1Cl	.	.	.	.	-4.4%	6.2%
CCOc1ccc2nc(Cl)c(/C=C/C(=O)c3ccco3)cc2c1	-14.6%	0.9%	16.1	26.3	3.8%	?
CCOC(=O)C1/C(=N\O)CC(C)(O)C(C(=O)OCC)C1c1ccc(N(C)C)cc1 (configuration not stated)	?	0.2%	4.8	2.4	-12.9%	35.5µM*
Fc1ccccc1N1CCN(c2ncnc3onc(-c4cccc(Cl)c4)c23)CC1	.	.	.	.	1.8%	0.1%
COc1ccc(NC(=O)c2ocnc2C)cc1OC	4.1%	-12.2%	12.0	11.5	-3.2%	2.5%
Cc1cccc(CC(=O)N2CC(=O)Nc3ccc(Br)cc3C2c2ccc(F)cc2)c1 (configuration not stated)	.	.	.	.	0.5%	-3.4%
COc1ccc(OCCCc2c(C)n[nH]c2C)cc1	-21.3%	4.4%	4.9	8.3	-1.7%	-24.4%
O=C1c2cccnc2C(=O)N1c1cccc(-c2nc3ccccc3o2)c1	-7.5%	10.6%	34.0*	67.5*	-2.0%	2.2%
CC(C)COc1ccc(C(=O)N2CCCCC2CCN2CCCCC2)cc1 (configuration not stated)	.	.	.	.	-7.6%	-2.6%
O=C(Nc1ccccc1)Nc1cnccn1	5.1%	-8.9%	15.2	24.2*	6.2%	-4.2%
Cc1ccccc1NC(=O)c1sc(NC(=O)C2CC2)nc1C	-5.7%	-3.3%	11.3*	21.3	1.5%	-23.1%
CC1(C)CC(=O)C(C=NCCN2CCN(C3CC(=O)N(c4ccc(Cl)c(Cl)c4)C3=O)CC2)=C(O)C1 (configuration not stated)	0.6%	3.7%	2.5	-11.0	5.2%	25.1µM*
CCOc1ccc(C(=O)c2cccs2)cc1	0.2%	-0.1%	27.5*	43.6	-0.3%	-9.8%
CC(C)c1ccc(NC(=O)Nc2nc(CN)cs2)cc1	.	.	.	.	4.7%	.
CC(=O)N1CCc2cc(Br)cc(S(=O)(=O)N3CCC(C)CC3)c21	.	.	.	.	-2.4%	-8.0%
CCn1c(NC(=O)c2cccs2)nc2ccccc21	?	0.2%	46.6*	65.1	14.5%	6.3%
CCCCn1nnc(NC(=O)c2ccc(-c3cccc(Cl)c3)o2)n1	0.4%	2.4%	32.5*	67.9*	-5.2%	25.1µM*
CN(C)c1ccc2nc3ccc(=[N+](C)C)cc-3sc2c1	?	-26.4%	63.7*!	88.0*	?	?
CCC/C=C(\CCC)C(NS(=O)(=O)CC12CCC(CC1=O)C2(C)C)c1ccc(C(=O)OC)cc1 (configuration not stated)	-5.7%	.	.	.	.	.
COC(=O)c1ccc([C@H]2Nc3ccc(S(=O)(=O)Nc4cccc(C)c4)cc3[C@H]3C=CC[C@H]32)cc1	.	.	.	.	-4.6%	25.1µM*
N/C(=N\OC(=O)c1cccs1)c1cccc([N+](=O)[O-])c1	-9.3%	-10.2%	36.0*	84.6*	-4.2%	-21.2%
CCSC1=NCCN1C(=O)Cc1ccc(-c2ccccc2)cc1	-1.5%	-2.6%	8.5	-6.3	-9.6%	-2.9%
COc1cc(/C=c2\sc3n(c2=O)CCCN=3)ccc1O	-3.5%	-3.6%	24.9*	71.4	-3.4%	-21.2%
COc1ccc(C)cc1NC(=O)c1ccc2c(c1)N(Cc1cccc(Cl)c1)C(=O)c1ccccc1S2=O (configuration not stated)	.	.	.	.	3.0%	-12.2%
CC1CCN(C(=O)CSc2nnc(-c3cc4ccccc4cc3O)n2Cc2ccco2)CC1	-8.7%	-0.8%	-1.6	-21.3	-6.6%	?
SMILES	FBPA Giardia inh	LmPK inhibitor	CHX counter	Shiga inhibitor	TbPYK inhibitor	Sm TGR inh
CC[C@H](C)[C@H](NC(=O)[C@H](Cc1ccc(O)cc1)NC(=O)[C@@H]1CCCN1C(=O)[C@H](CCCN=C(N)N)NC(=O)[C@H](CCCN=C(N)N)NC(=O)[C@@H]1CCCN1C(=O)[C@H](CCCCN)NC(=O)[C@H](CC(N)=O)NC(=O)[C@H](CCC(N)=O)NC(=O)[C@H](Cc1ccc(O)cc1)NC(=O)[C@H](CC(C)C)NC(=O)[C@@H]1CCC(=O)N1)C(=O)N[C@@H](CC(C)C)C(=O)O	0.5%	.	-6.7	-6.2	.	.
COc1ccc(C(=O)Nc2ccc(NC(=O)c3ccccn3)cn2)cc1	0.1%	3.1%	11.1	77.8*	9.8%	-0.1%
COc1ccccc1-n1c(=O)oc2ccc(Cl)cc2c1=O	-4.1%	-5.2%	59.4*	85.5*	-5.5%	5.9%
O=C(Nc1ccn(CCCN2CCN(c3ccccn3)CC2)c(=O)n1)OCc1ccccc1	.	.	.	.	-8.2%	.
COCCn1c(C)cc(/C=C2/NC(=O)N(c3ccc(Cl)cc3)C2=O)c1C	-5.2%	-0.9%	55.0*	15.5	-2.8%	-4.8%
CCCCCCC1/C(=N\NC(=O)c2ccccc2)CCC1C(=O)OC (configuration not stated)	22.9%	2.0%	35.0*	80.1*	-14.9%	3.9%
COc1ccccc1OC(=O)Nc1ccc(Cl)cc1	11.3%	-0.2%	31.9*	58.1*	3.3%	?
CCOC(=O)c1cc2c(=O)n3ccccc3nc2n(Cc2ccco2)c1=NC(=O)c1ccc(C)c(C)c1	.	.	.	.	-1.5%	-30.0%
COc1cccc(C(=O)OCCN2C(=O)c3ccccc3C2=O)c1OC	-1.0%	9.7%	7.6	32.5	-1.3%	-2.6%[11.4 µM]
COc1ccc(-c2nc(-c3cccs3)no2)cc1	0.2%	15.8µM*	9.7	-13.5	-23.7%	1.5%
CCN(CC(=O)Nc1ccccc1OC)C(=O)c1cc(S(=O)(=O)N2CCCCCC2)ccc1OC	.	.	.	.	-5.1%	1.4%
COc1ccccc1C(=O)Nc1ccc(N2CCN(S(C)(=O)=O)CC2)cc1	1.1%	1.2%	11.2	37.1*	5.1%	5.0%
CN(C)C(=O)Oc1ccc(OC(=O)c2ccccc2)cc1	-2.8%	12.6µM*	38.5*	20.4*	?	2.5%
COCCN(C(=S)Nc1ccc(C)cc1C)C(C)c1ccco1 (configuration not stated)	-10.6%	2.7%	19.2*	15.1	-14.2%	3.6%
O=c1c(O[C@@H]2O[C@H](CO)[C@H](O)[C@H](O)[C@H]2O)c(-c2ccc(O)c(O)c2)oc2cc(O)cc(O)c12	?	18.2%	6.5	10.5	.	17.5%
Cc1cc(C)c(Cn2c3ccccc3c3cnn(CC(=O)NC4CCC(C)CC4)c(=O)c32)c(C)c1 (configuration not stated)	.	.	.	.	2.4%	0.1%
COc1ccc(NC(=O)CCc2c(C)nc3c(c2C)c(=O)n(C)c(=O)n3C)c(OC)c1	.	.	.	.	0.7%	7.1%
C[C@H]1Cc2c(COc3ccccc3)nc3c(c2CO1)CN(C(=O)NCCc1c[nH]c2ccccc12)CC3	-5.9%[12.9 µM]	-2.9%[11.5 µM]	.	.	.	.
Cc1nc2c(sc3nc4c(cc32)COC(C)(C)C4)c(=O)n1Cc1ccccc1	-0.5%	4.9%	2.0	13.4	0.2%	-16.4%
COc1ccc(/C=C2/SC(=S)N(CC(=O)O)C2=O)cc1OCc1ccc(Cl)cc1	5.1%	-2.6%	32.5*	41.8*	-16.0%	-0.7%
